# Reference: the supplement of paper PMC12282887
# ± gives the standard deviation of the averaged measurements.
# Tests used:
# Test in all cases: promoter activity interaction Z-score (Lux/OD deviation from empty-vector control); higher = stronger promoter induction by the compound
# [1] = system: E. coli BW25113 acrABp lux reporter
# In short: (§1)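 Wild-type E. coli BW25113 and three single-gene deletion strains, each carrying a low-copy luxCDABE promoter reporter, were grown at 37°C in 40 µl LB Lennox per well of a 384-well plate. Every compound was applied at four 1:2 dilutions in biological duplicates, and OD600 and luminescence were read every 30 min for 12 h. Integration covered 0–8 h for wild type and 1–9 h for deletion strains, and wells under 10% of the median growth value were removed. Scores are Z-transformed residuals of growth-normalised luminescence fitted against a control.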
# [2] = system: E. coli BW25113 marRABp lux reporter
# In short: as §1
# [3] = system: E. coli BW25113 micFp lux reporter
# In short: as §1
# [4] = system: E. coli BW25113 ompFp lux reporter
# In short: as §1
# [5] = system: E. coli BW25113 robp lux reporter
# In short: as §1
# [6] = system: E. coli BW25113 soxSp lux reporter
# In short: as §1
# [7] = system: E. coli BW25113 tolCp lux reporter
# In short: as §1
# [8] = 1 µg/ml, genetic background: wild type
# [9] = 1 µg/ml, genetic background: ΔmarA
# [10] = 1 µg/ml, genetic background: Δrob
# [11] = 1 µg/ml, genetic background: ΔsoxS
# [12] = 1.9 µg/ml, genetic background: wild type
# [13] = 1.9 µg/ml, genetic background: ΔmarA
# [14] = 1.9 µg/ml, genetic background: Δrob
# [15] = 1.9 µg/ml, genetic background: ΔsoxS
# [16] = 3.8 µg/ml, genetic background: wild type
# [17] = 3.8 µg/ml, genetic background: ΔmarA
# [18] = 3.8 µg/ml, genetic background: Δrob
# [19] = 3.8 µg/ml, genetic background: ΔsoxS
# [20] = 7.7 µg/ml, genetic background: wild type
# [21] = 7.7 µg/ml, genetic background: ΔmarA
# [22] = 7.7 µg/ml, genetic background: Δrob
# [23] = 7.7 µg/ml, genetic background: ΔsoxS
compound,measurement,setting,value
NC1CONC1=O (configuration not stated) [Cycloserine D],promoter activity interaction Z-score,[1]; [8],0.0277 ± 0.22
same,promoter activity interaction Z-score,[1]; [9],0.657 ± 0.33
same,promoter activity interaction Z-score,[1]; [10],-0.0729 ± 0.055
same,promoter activity interaction Z-score,[1]; [11],0.00357 ± 0.22
same,promoter activity interaction Z-score,[1]; [12],-0.389 ± 0.056
same,promoter activity interaction Z-score,[1]; [13],0.57 ± 0.12
same,promoter activity interaction Z-score,[1]; [14],0.0199 ± 0.26
same,promoter activity interaction Z-score,[1]; [15],-0.339 ± 0.62
same,promoter activity interaction Z-score,[1]; [16],-0.136 ± 0.039
same,promoter activity interaction Z-score,[1]; [17],-0.29 ± 0.2
same,promoter activity interaction Z-score,[1]; [18],0.00284 ± 0.03
same,promoter activity interaction Z-score,[1]; [19],-0.0366 ± 0.12
same,promoter activity interaction Z-score,[1]; [20],-0.588 ± 0.2
same,promoter activity interaction Z-score,[1]; [21],-0.128 ± 0.24
same,promoter activity interaction Z-score,[1]; [22],-0.0882 ± 0.11
same,promoter activity interaction Z-score,[1]; [23],-0.319 ± 0.24
same,promoter activity interaction Z-score,[2]; [8],-0.0783 ± 0.12
same,promoter activity interaction Z-score,[2]; [9],-0.137 ± 0.057
same,promoter activity interaction Z-score,[2]; [10],-0.172 ± 0.25
same,promoter activity interaction Z-score,[2]; [11],-0.158 ± 0.078
same,promoter activity interaction Z-score,[2]; [12],-0.121 ± 0.15
same,promoter activity interaction Z-score,[2]; [13],0.00534 ± 0.14
same,promoter activity interaction Z-score,[2]; [14],-0.0886 ± 0.21
same,promoter activity interaction Z-score,[2]; [15],0.0634 ± 0.045
same,promoter activity interaction Z-score,[2]; [16],-0.109 ± 0.06
same,promoter activity interaction Z-score,[2]; [17],-0.119 ± 0.032
same,promoter activity interaction Z-score,[2]; [18],-0.11 ± 0.062
same,promoter activity interaction Z-score,[2]; [19],-0.153 ± 0.013
same,promoter activity interaction Z-score,[2]; [20],-0.273 ± 0.016
same,promoter activity interaction Z-score,[2]; [21],-0.299 ± 0.099
same,promoter activity interaction Z-score,[2]; [22],0.163 ± 0.27
same,promoter activity interaction Z-score,[2]; [23],-0.0525 ± 0.2
same,promoter activity interaction Z-score,[3]; [8],0.0376 ± 0.12
same,promoter activity interaction Z-score,[3]; [9],-0.00943 ± 0.084
same,promoter activity interaction Z-score,[3]; [10],-0.118 ± 0.074
same,promoter activity interaction Z-score,[3]; [11],-0.0115 ± 0.022
same,promoter activity interaction Z-score,[3]; [12],-0.417 ± 0.2
same,promoter activity interaction Z-score,[3]; [13],-0.00494 ± 0.0052
same,promoter activity interaction Z-score,[3]; [14],-0.0732 ± 0.01
same,promoter activity interaction Z-score,[3]; [15],-0.388 ± 0.035
same,promoter activity interaction Z-score,[3]; [16],-0.305 ± 0.5
same,promoter activity interaction Z-score,[3]; [17],-0.0376 ± 0.047
same,promoter activity interaction Z-score,[3]; [18],-0.0224 ± 0.047
same,promoter activity interaction Z-score,[3]; [19],-0.251 ± 0.019
same,promoter activity interaction Z-score,[3]; [20],-0.38 ± 0.0041
same,promoter activity interaction Z-score,[3]; [21],0.0683 ± 0.028
same,promoter activity interaction Z-score,[3]; [22],0.105 ± 0.092
same,promoter activity interaction Z-score,[3]; [23],-0.294 ± 0.16
same,promoter activity interaction Z-score,[4]; [8],0.314 ± 0.21
same,promoter activity interaction Z-score,[4]; [9],0.134 ± 0.086
same,promoter activity interaction Z-score,[4]; [10],-0.394 ± 0.46
same,promoter activity interaction Z-score,[4]; [11],0.0539 ± 0.036
same,promoter activity interaction Z-score,[4]; [12],-0.14 ± 0.24
same,promoter activity interaction Z-score,[4]; [13],0.387 ± 0.13
same,promoter activity interaction Z-score,[4]; [14],-0.422 ± 0.075
same,promoter activity interaction Z-score,[4]; [15],-0.381 ± 0.19
same,promoter activity interaction Z-score,[4]; [16],-0.202 ± 0.043
same,promoter activity interaction Z-score,[4]; [17],0.194 ± 0.031
same,promoter activity interaction Z-score,[4]; [18],0.0558 ± 0.16
same,promoter activity interaction Z-score,[4]; [19],0.0329 ± 0.09
same,promoter activity interaction Z-score,[4]; [20],-0.567 ± 0.3
same,promoter activity interaction Z-score,[4]; [21],0.0892 ± 0.075
same,promoter activity interaction Z-score,[4]; [22],0.153 ± 0.069
same,promoter activity interaction Z-score,[4]; [23],-0.485 ± 0.02
same,promoter activity interaction Z-score,[5]; [8],0.73 ± 0.71
same,promoter activity interaction Z-score,[5]; [9],0.0767 ± 0.37
same,promoter activity interaction Z-score,[5]; [10],0.466 ± 0.27
same,promoter activity interaction Z-score,[5]; [11],0.49 ± 0.31
same,promoter activity interaction Z-score,[5]; [12],-0.277 ± 0.26
same,promoter activity interaction Z-score,[5]; [13],0.295 ± 0.52
same,promoter activity interaction Z-score,[5]; [14],0.186 ± 0.67
same,promoter activity interaction Z-score,[5]; [15],0.471 ± 0.99
same,promoter activity interaction Z-score,[5]; [16],-0.466 ± 0.068
same,promoter activity interaction Z-score,[5]; [17],0.31 ± 0.081
same,promoter activity interaction Z-score,[5]; [18],0.0139 ± 0.21
same,promoter activity interaction Z-score,[5]; [19],-0.224 ± 0.093
same,promoter activity interaction Z-score,[5]; [20],-1.02 ± 0.081
same,promoter activity interaction Z-score,[5]; [21],-0.102 ± 0.31
same,promoter activity interaction Z-score,[5]; [22],-0.282 ± 0.25
same,promoter activity interaction Z-score,[5]; [23],-0.361 ± 0.67
same,promoter activity interaction Z-score,[6]; [8],0.217 ± 0.043
same,promoter activity interaction Z-score,[6]; [9],0.0924 ± 0.0091
same,promoter activity interaction Z-score,[6]; [10],0.0464 ± 0.16
same,promoter activity interaction Z-score,[6]; [11],0.093 ± 0.016
same,promoter activity interaction Z-score,[6]; [12],-0.193 ± 0.011
same,promoter activity interaction Z-score,[6]; [13],0.076 ± 0.02
same,promoter activity interaction Z-score,[6]; [14],-0.205 ± 0.024
same,promoter activity interaction Z-score,[6]; [15],0.164 ± 0.2
same,promoter activity interaction Z-score,[6]; [16],-0.0918 ± 0.052
same,promoter activity interaction Z-score,[6]; [17],-0.113 ± 0.019
same,promoter activity interaction Z-score,[6]; [18],0.0335 ± 0.083
same,promoter activity interaction Z-score,[6]; [19],-0.0149 ± 0.074
same,promoter activity interaction Z-score,[6]; [20],-0.198 ± 0.27
same,promoter activity interaction Z-score,[6]; [21],-0.171 ± 0.14
same,promoter activity interaction Z-score,[6]; [22],-0.117 ± 0.11
same,promoter activity interaction Z-score,[6]; [23],-0.174 ± 0.047
same,promoter activity interaction Z-score,[7]; [8],0.33 ± 0.084
same,promoter activity interaction Z-score,[7]; [9],1.18 ± 0.26
same,promoter activity interaction Z-score,[7]; [10],-0.401 ± 0.15
same,promoter activity interaction Z-score,[7]; [11],-0.259 ± 0.83
same,promoter activity interaction Z-score,[7]; [12],-0.543 ± 0.64
same,promoter activity interaction Z-score,[7]; [13],-0.33 ± 0.62
same,promoter activity interaction Z-score,[7]; [14],-0.224 ± 0.69
same,promoter activity interaction Z-score,[7]; [15],0.645 ± 0.11
same,promoter activity interaction Z-score,[7]; [16],0.289 ± 0.26
same,promoter activity interaction Z-score,[7]; [17],0.197 ± 0.06
same,promoter activity interaction Z-score,[7]; [18],0.242 ± 0.12
same,promoter activity interaction Z-score,[7]; [19],-0.045 ± 0.33
same,promoter activity interaction Z-score,[7]; [20],-1.06 ± 0.73
same,promoter activity interaction Z-score,[7]; [21],-0.822 ± 0.7
same,promoter activity interaction Z-score,[7]; [22],-0.397 ± 0.29
same,promoter activity interaction Z-score,[7]; [23],-0.568 ± 0.58
